Several values for one entry are separate records, joined by “and”; a condition that tells them apart may be missing. Identical values can stand only once. The whole screen tested about 300,000 compounds, of which about 5,400 (1.8%) were called active. Inconclusive results (about 28%) are left out. The call rests on the fitted dose curve; tested in HEK293 cells. The list comes from a sample in which actives are over-represented; it also holds similar structures and randomly drawn compounds.
On the % scale 0 is the no-effect control and ±100 the full control effect; potency means the concentration at half of the fitted maximal effect.

A short description of the test: qHTS for inhibitors of binding or entry into cells for Marburg Virus. The following applies: Marburg virus pseudotyped entry inhibition, cell reporter; series mostly up to 37.8 µM; activity change, negative = inhibition: at the top concentration. For orientation: qHTS replaces the single test concentration by a dilution series.
As for `Cc1cc(=O)oc2c(C)c(OC(C)C(=O)NC3CCN(Cc4ccccc4)CC3)ccc12` (configuration not stated), the “activity change, negative = inhibition” value was -7.42% [at 46.1 µM] (inactive).

Turning to `Cc1ccc(CNC(=O)C(=O)c2cn(CC(=O)N3CCCC3)c3ccccc23)cc1`, the “activity change, negative = inhibition” value was -19.2% (inactive).

Take `Cc1cccc(-n2nc3c(c2NC(=O)c2cc4ccccc4o2)CS(=O)(=O)C3)c1`: the “activity change, negative = inhibition” value was 0.783% (inactive).

In the case of `COCCOC(=O)C1=C(C)OC(N)=C(C#N)[C@H]1c1ccco1`, the “activity change, negative = inhibition” value is -2.4% (inactive).

As to `CCc1noc(C)c1C(=O)N1CCCC(N2CCN(c3ccc(F)cc3)CC2)C1` (configuration not stated), the “activity change, negative = inhibition” value was 1.5% (inactive).

With `O=C(NCCN1CCOC1=O)C1CCC(=O)N(CCc2ccc(Cl)cc2)C1` (configuration not stated), the “activity change, negative = inhibition” value is -1.16% (inactive).

Consider `COc1ccc(-c2csc3ncnc(N4CCN(S(=O)(=O)c5ccccc5C#N)CC4)c23)cc1`, for which the “activity change, negative = inhibition” value was -3.55% (inactive).

In the case of `CCOc1ccc(C2c3[nH]c4ccccc4c3CCN2Cc2cccn2-c2ncccn2)cc1` (configuration not stated), the Potency was 3.16 µM (active).

As for `O=S(=O)(Nc1ccccc1)c1ccc(NS(=O)(=O)c2cccs2)cc1`, the “activity change, negative = inhibition” value is -21.5% [at 46.1 µM] (inactive).

In the case of `CCOc1ccc2nc(N(CCN(C)C)C(=O)c3ccc4ccccc4c3)sc2c1`, the “activity change, negative = inhibition” value is -10.7% [at 46.1 µM] (inactive).

For the molecule `Cc1ccc(S(=O)(=O)N(C)C)cc1NC(=O)C1Cc2ccccc2CN1C(=O)c1ccco1` (configuration not stated), the “activity change, negative = inhibition” value was -4.73% [at 46.1 µM] (inactive).

As to `Cc1ccccc1N1CCN(C(=O)c2cccnc2)CC1`, the “activity change, negative = inhibition” value was 4.39% [at 46.1 µM] (inactive).

On to `N#Cc1ccc(C(c2nnnn2CCc2ccccc2)N2CCCCCC2)cc1` (configuration not stated), for which the Potency is 20.6 µM (active).

For `C1CCC2=C(C1)CN1CCCC1=N2`, the “activity change, negative = inhibition” value was 2.94% [at 46.1 µM] (inactive).

As for `CC(=O)Nc1ccc(Nc2ncnc3c2nnn3Cc2ccccc2Cl)cc1`, the “activity change, negative = inhibition” value is -1.38% [at 46.1 µM] (inactive).

On to `Cc1ccccc1-n1cc(CNC(=O)C2CCC(=O)N(C3CC3)C2)cn1` (configuration not stated), for which the “activity change, negative = inhibition” value was -0.403% (inactive).

As to `Cc1cc(C)c(S(=O)(=O)N2CCCC2CNC(=O)c2ccc3c(c2)OCO3)c(C)c1` (configuration not stated), the “activity change, negative = inhibition” value is 17.5% (inactive).

As for `COc1ccc(C(=O)Nc2ccccc2C(=O)N/N=C/c2ccc(O)c(OC)c2)cc1`, the Potency is 0.398 µM (active).

For `Cc1oc2ccc(O)c(CN3CCOCC3)c2c1C(=O)Nc1cccc(Cl)c1C`, the “activity change, negative = inhibition” value was -0.854% [at 46.1 µM] (inactive).

For the molecule `CCOc1ccc(CC(=O)NCCS(=O)(=O)N2CCN(c3ccccc3)CC2)cc1`, the “activity change, negative = inhibition” value is 12.2% (inactive).

Regarding `O=C(/C=C/c1ccc2c(c1)OCO2)NCc1ccc(F)cc1`, the “activity change, negative = inhibition” value is 5.87% (inactive).

In the case of `CCCCCN(C(=O)CCC(=O)OCC(=O)NC1CCC(C)CC1)c1c(N)n(CCCC)c(=O)[nH]c1=O` (configuration not stated), the “activity change, negative = inhibition” value is -5.54% (inactive).

As for `COc1cccc2cc(C(=O)NCc3ccc(C)cc3)c(=N)oc12`, the Potency entry was “inactive”.

On to `COC(=O)c1sc2ncccc2c1OCc1ccc(Cl)cc1Cl`, for which the “activity change, negative = inhibition” value is 5.87% (inactive).

In the case of `CCN(CC)S(=O)(=O)c1cc(C(=O)Nc2cc(S(=O)(=O)N3CCOCC3)ccc2N2CCCC2)ccc1F`, the “activity change, negative = inhibition” value is -14.7% (inactive).

With `Cc1ccc(-c2noc(CCC(N)=O)n2)cc1`, the “activity change, negative = inhibition” value was 7.01% (inactive).

On to `CC1CN(C(=O)c2cc(COc3c(F)cccc3F)on2)CCN1C` (configuration not stated), for which the “activity change, negative = inhibition” value was 29.3% (inactive).

As for `COc1ccc(S(=O)(=O)N2CCCCC2)cc1Br`, the “activity change, negative = inhibition” value is -2.99% (inactive).

With `CN1CCN(CCNC(=O)Nc2ccccc2[N+](=O)[O-])CC1`, the “activity change, negative = inhibition” value is 26.4% [at 46.1 µM] (inactive).

Take `S=C(NCCc1ccccc1)Nc1ccccc1`: the “activity change, negative = inhibition” value was -26.5% (inactive).

For the molecule `CC12CCCCC1=CC(=O)CC2` (configuration not stated), the “activity change, negative = inhibition” value was 8.83% (inactive).

For `O=C(Nc1ccc(S(=O)(=O)N2CCCCCC2)cc1)c1c(F)cccc1F`, the “activity change, negative = inhibition” value was -9.13% (inactive).

Regarding `CCOC(=O)c1ccc(N2C(=O)c3n[nH]c(-c4ccco4)c3C2c2ccc(O)cc2)cc1` (configuration not stated), the Potency was 11.2 µM (active).

As to `CC1CCCCC1NC(=O)Cn1c(=O)cnc2ccccc21` (configuration not stated), the “activity change, negative = inhibition” value is 14.6% [at 46.1 µM] (inactive).

`O=C(COc1ccc([N+](=O)[O-])cc1Cl)Nc1ccc2[nH]c(=O)[nH]c2c1`: the “activity change, negative = inhibition” value was -2.16% [at 46.1 µM] (inactive).

As to `CC(=O)N1CCOc2ccc(S(=O)(=O)N3CCC(C(=O)Nc4ccccc4F)CC3)cc21`, the “activity change, negative = inhibition” value is -3.88% [at 46.1 µM] (inactive).

Regarding `COc1ccccc1NC(=O)N1CCCC1C(=O)NCc1cccs1` (configuration not stated), the “activity change, negative = inhibition” value is 2.43% [at 46.1 µM] (inactive).

With `Cc1cc(OCC(=O)NCC(O)c2ccccc2)c2c(C)c(C)c(=O)oc2c1` (configuration not stated), the “activity change, negative = inhibition” value was -12.1% [at 46.1 µM] (inactive).

For `COc1cnn(-c2ccc([N+](=O)[O-])cc2)c(=O)c1Cl`, the “activity change, negative = inhibition” value was -1.22% (inactive).

For the molecule `O=C(Nc1ccc(Cl)c(Cl)c1)c1ccccc1NC(=O)C1CC=CCC1C(=O)O` (configuration not stated), the “activity change, negative = inhibition” value was 18.7% [at 46.1 µM] (inactive).

Regarding `CC(=O)Nc1ccc(S(=O)(=O)NNC(=O)CCc2ccccc2)cc1`, the “activity change, negative = inhibition” value was 6.74% [at 46.1 µM] (inactive).

As for `CC(=O)C1=C(C)NC(C)=C(C(C)=O)C1c1cn(-c2ccccc2)nc1-c1cccs1`, the “activity change, negative = inhibition” value was -21.3% (inactive).

Take `CC(C)c1ccc(S(=O)(=O)N2CCN(C(=O)CN3C(=O)NC(C)(c4ccccc4)C3=O)CC2)cc1` (configuration not stated): the “activity change, negative = inhibition” value was 0.605% (inactive).

With `CCCC(O)(c1ccccc1)C(c1ccccc1)c1ccccn1` (configuration not stated), the “activity change, negative = inhibition” value was -15.5% [at 46.1 µM] (inactive).

As to `Cc1ccc2[nH]cc(CCNC(=O)c3ccc([N+](=O)[O-])cc3)c2c1`, the “activity change, negative = inhibition” value was 3.86% (inactive).

Consider `CCc1ccc(NC(=O)C(=O)NNC(=O)c2cccs2)cc1`, for which the “activity change, negative = inhibition” value was 3.2% [at 46.1 µM] (inactive).

`CN(CC(O)COc1ccc(S(=O)(=O)N2CCOCC2)cc1Cl)C1CCCCC1` (configuration not stated): the Potency is 10 µM (active).

For `CC(=O)c1c(OCC(=O)N(C)C2CCCCC2)ccc2c(C)cc(=O)oc12`, the “activity change, negative = inhibition” value was -3.09% (inactive).

On to `COC(=O)CC(CC(=O)OC)n1cccc1`, for which the “activity change, negative = inhibition” value was 28.2% (inactive).

Consider `CCOC(=O)C1=C(CN2CCc3ccccc32)NC(=O)NC1c1ccc(Cl)cc1` (configuration not stated), for which the Potency is 16.4 µM (active).

In the case of `COc1ccc(-c2csc(NC(=O)COC(=O)Cc3ccc(Cl)cc3Cl)n2)cc1`, the “activity change, negative = inhibition” value was -5.49% (inactive).

With `CC(C)c1ccc2c(c1)c(SC(C)(C)C)c(CC(C)(C)C(=O)O)n2Cc1ccc(Cl)cc1`, the Potency is 11.2 µM (active) and 6.51 µM (active).

For `C=CCn1c(COc2cccc3cccnc23)nnc1SCC(=O)OC`, the “activity change, negative = inhibition” value is 0.388% (inactive).

With `COc1cccc(C(=O)Nc2c3c(nn2-c2cccc(C)c2C)CS(=O)(=O)C3)c1OC`, the Potency was 18.3 µM (active).

`COc1ccc(-n2ncc3c2CC(C)(C)CC3NC(=O)CCc2c(C)nn(C)c2C)cc1` (configuration not stated): the “activity change, negative = inhibition” value is -0.487% [at 46.1 µM] (inactive).

On to `Cc1ccc(C(=O)OCC(=O)N2CCCCCC2)cc1S(=O)(=O)N1CCOCC1`, for which the “activity change, negative = inhibition” value was 4.19% (inactive).

For `c1ccc2c(c1)[I+]c1ccccc1-2`, the Potency is 0.282 µM (active).

Turning to `COc1ccc(C(=O)CSc2nnc(-c3ccco3)o2)cc1`, the “activity change, negative = inhibition” value was 13.7% [at 46.1 µM] (inactive).

For `CC(=O)c1ccc(NC(=O)c2ccc3c(Cl)c4c(nc3c2)CCCC4)cc1`, the “activity change, negative = inhibition” value was 4.19% (inactive).

Regarding `Cc1cc(Nc2ccc(N3CCOCC3)cc2)c2cccc(C)c2n1`, the Potency is 0.794 µM (active).

With `Cc1ccc(NC(=O)CSc2nnc(CNC(=O)c3ccccc3F)o2)cc1Cl`, the “activity change, negative = inhibition” value was 21.5% [at 46.1 µM] (inactive).

For the molecule `O=C1NCC(Nc2ccccc2)C(=O)N1` (configuration not stated), the “activity change, negative = inhibition” value is -1.5% (inactive).

Take `CCOC(=O)C1=C(CN2CCCCCC2)NC(=O)NC1c1cccc([N+](=O)[O-])c1` (configuration not stated): the “activity change, negative = inhibition” value was -3.93% [at 46.1 µM] (inactive).

Take `Cc1nn2c(c1-c1ccccc1)N=C(c1ccco1)CC2c1ccccc1` (configuration not stated): the Potency is 0.517 µM (active).

For `O=C1NC(c2ccccc2)Cc2ccncc21` (configuration not stated), the “activity change, negative = inhibition” value was 18% (inactive).

For the molecule `Oc1cccc(C2c3[nH]c4ccccc4c3CCN2Cc2cnn(-c3ccccc3)c2)c1` (configuration not stated), the “activity change, negative = inhibition” value was -8.18% [at 46.1 µM] (inactive).

As for `CC/C(=C\c1ccc(Cl)cc1)c1ccncc1`, the “activity change, negative = inhibition” value is -7.96% (inactive).

The values are drawn from PubChem BioAssay AID540276 (National Center for Advancing Translational Sciences (NCATS), 2011).
